One may read the AC50 as the midpoint of the concentration-response curve, whichever way the signal moves.

Read-out in experiment [1]: Interleukin-1 alpha (IL1a), IL1A (gene 3552)
Kind of experiment: BSK_KF3CT_IL1a: BioMAP Diversity Plus: KF3CT Assay for Interleukin-1 alpha (IL1a) Biomarker Activity (AID 2283070). Conditions: primary human keratinocytes with fibroblasts; actives raise or lower the signal. In outline:
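Human keratinocyte plus foreskin fibroblast primary co-culture, sampled 24 h after chemical dosing. IL-1a measured by ELISA; responses fitted bidirectionally against DMSO baseline (negative control), so gain or loss of signal both count.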

Read-out in experiment [2]: TIMP metallopeptidase inhibitor 2 (TIMP2), TIMP2 (gene 7077)
Kind of experiment: BSK_KF3CT_TIMP2: BioMAP Diversity Plus: KF3CT Assay for TIMP metallopeptidase inhibitor 2 (TIMP2) Biomarker Activity (AID 2283071). Conditions: primary human keratinocytes with fibroblasts; actives raise or lower the signal. In short, it runs like this: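 Human primary keratinocyte/foreskin fibroblast co-culture dosed with chemical and sampled at 24 h. TIMP-2 levels quantified by ELISA; bidirectional fitting against DMSO negative control as baseline.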

Read-out in experiment [3]: Transforming growth factor beta 1 (TGFb1), TGFB1 (gene 7040)
Kind of experiment: BSK_KF3CT_TGFb1: BioMAP Diversity Plus: KF3CT Assay for Transforming growth factor beta 1 (TGFb1) Biomarker Activity (AID 2283072). The conditions noted are these: primary human keratinocytes with fibroblasts; actives raise or lower the signal. In short, it runs like this:
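Human keratinocyte plus foreskin fibroblast primary co-culture, dosed with chemical for 24 h. TGF-b1 quantified by ELISA. Activity fitted bidirectionally against DMSO negative control as baseline.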

Read-out in experiment [4]: C-C motif chemokine 2 (Homo sapiens) (UniProt P13500)
Kind of experiment: BSK_KF3CT_MCP1: BioMAP Diversity Plus: KF3CT Assay for Monocyte Chemoattractant Protein 1 (MCP1/CCL2) Biomarker Activity (AID 2283073). Conditions: primary human keratinocytes with fibroblasts; actives raise or lower the signal. In short, it runs like this:
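KF3CT skin co-culture (keratinocytes/foreskin fibroblasts), 24 h post-dose; MCP-1 by ELISA; gain/loss of signal fit bidirectionally vs DMSO baseline.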

Read-out in experiment [5]: Matrix Metallopeptidase 9 (MMP9), MMP9 (gene 4318)
Kind of experiment: BSK_KF3CT_MMP9: BioMAP Diversity Plus: KF3CT Assay for Matrix Metallopeptidase 9 (MMP9) Biomarker Activity (AID 2283074).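 For AC50: MMP9 protein level quantified by ELISA in the co-culture.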 Conditions: primary human keratinocytes with fibroblasts; actives raise or lower the signal. In short, it runs like this: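 Keratinocyte plus foreskin fibroblast human primary skin co-culture was dosed with chemical and MMP-9 was quantified by ELISA 24 h later. Bidirectional curve fitting used DMSO as negative control and activity baseline.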

Read-out in experiment [6]: urokinase plasminogen activator (uPA), PLAU (gene 5328)
Kind of experiment: BSK_KF3CT_uPA: BioMAP Diversity Plus: KF3CT Assay for urokinase plasminogen activator (uPA) Biomarker Activity (AID 2283075). Conditions: primary human keratinocytes with fibroblasts; actives raise or lower the signal. In outline:
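Human keratinocyte plus foreskin fibroblast primary co-culture exposed to chemical for 24 h. uPA levels were quantified by ELISA, and activity was fitted bidirectionally against a DMSO negative-control baseline.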

Read-out in experiment [7]: CD40, CD40 (gene 958)
Kind of experiment: BSK_LPS_CD40: BioMAP Diversity Plus: LPS Assay for CD40 Biomarker Activity (AID 2283076). Conditions: primary human HUVEC with PBMC; actives raise or lower the signal. In outline: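 ELISA readout of CD40 in HUVEC/PBMC co-culture (BSK_LPS system), 24 h post-dosing; bidirectional curve fit, DMSO baseline; parallel SRB total-protein staining for cytotoxicity.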

Read-out in experiment [8]: E-selectin (Homo sapiens) (UniProt P16581)
Kind of experiment: BSK_LPS_Eselectin: BioMAP Diversity Plus: LPS Assay for Eselectin Biomarker Activity (AID 2283077). The conditions noted are these: primary human HUVEC with PBMC; actives raise or lower the signal. In short, it runs like this: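 ELISA readout of E-selectin, 24 h post-dose, HUVEC + PBMC co-culture (LPS system). Gain or loss of signal vs DMSO baseline, bidirectional fit.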

Read-out in experiment [9]: Interleukin-8 (IL8), CXCL8 (gene 3576)
Kind of experiment: BSK_LPS_IL8: BioMAP Diversity Plus: LPS Assay for Interleukin-8 (IL8) Biomarker Activity (AID 2283078). The conditions noted are these: primary human HUVEC with PBMC; actives raise or lower the signal. In outline:
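HUVEC + PBMC co-culture, LPS-activated; test chemicals dosed, IL-8 read by ELISA at 24 h. Bidirectional curve fit vs DMSO baseline (gain or loss of signal).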

A short description of experiment [10]: BSK_LPS_SRB: Viability Assessment in the BioMAP Diversity Plus: LPS Assay (AID 2283079).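 Note: total protein by sulforhodamine B absorbance as a cytotoxicity measure; measured one day after compound addition.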 The conditions noted are these: primary human HUVEC with PBMC. In outline:
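HUVEC + PBMC co-culture, LPS-stimulated; compound 24 h. 10% TCA fix, 0.1% SRB stain, A560. Bidirectional fit vs DMSO.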

Read-out in experiment [11]: Interleukin-1 alpha (IL1a), IL1A (gene 3552)
Kind of experiment: BSK_LPS_IL1a: BioMAP Diversity Plus: LPS Assay for Interleukin-1 alpha (IL1a) Biomarker Activity (AID 2283080). Conditions: primary human HUVEC with PBMC; actives raise or lower the signal. In short, it runs like this: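 HUVEC/PBMC co-culture, LPS system; 24 h after dosing; IL-1a by ELISA; gain or loss of signal fitted bidirectionally vs DMSO baseline.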

Read-out in experiment [12]: Monocyte Chemoattractant Protein-1 (MCP1), CCL2 (gene 6347)
Kind of experiment: BSK_LPS_MCP1: BioMAP Diversity Plus: LPS Assay for Monocyte Chemoattractant Protein-1 (MCP1) Biomarker Activity (AID 2283081).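 For AC50: secreted MCP-1 protein quantified by ELISA in culture supernatant.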 The conditions noted are these: primary human HUVEC with PBMC; actives raise or lower the signal. In short, it runs like this: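 ELISA read-out of MCP-1 after 24 h chemical dosing of a human umbilical vein endothelial cell/peripheral blood mononuclear cell co-culture stimulated with LPS. Gain or loss of signal fitted relative to DMSO controls.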

A short description of experiment [13]: BSK_LPS_PGE2: BioMAP Diversity Plus: LPS Assay for Prostaglandin E2 (PGE2) Biomarker Activity (AID 2283082). Conditions: primary human HUVEC with PBMC; actives raise or lower the signal. In outline: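 HUVEC plus PBMC co-culture stimulated with LPS; secreted PGE2 quantified by ELISA 24 h after chemical dosing. Activity fitted bidirectionally against DMSO as negative control and baseline; parallel SRB total-protein staining served as cytotoxicity check.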

Read-out in experiment [14]: Macrophage colony-stimulating factor (MCSF), CSF1 (gene 1435)
Kind of experiment: BSK_LPS_MCSF: BioMAP Diversity Plus: LPS Assay for Macrophage colony-stimulating factor (MCSF) Biomarker Activity (AID 2283083). The conditions noted are these: primary human HUVEC with PBMC; actives raise or lower the signal. In outline:
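HUVEC + PBMC co-culture (human primary), 24 h post-dose; M-CSF by ELISA; gain/loss of signal fitted bidirectionally vs DMSO baseline.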

Read-out in experiment [15]: Tissue Factor, F3 (gene 2152)
Kind of experiment: BSK_LPS_TissueFactor: BioMAP Diversity Plus: LPS Assay for Tissue Factor Biomarker Activity (AID 2283084). The conditions noted are these: primary human HUVEC with PBMC; actives raise or lower the signal. In short, it runs like this:
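HUVEC/PBMC co-culture, LPS-activated; CD142 ELISA read 24 h post-dose; bidirectional curve fit vs DMSO negative control.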

Read-out in experiment [16]: Tumor necrosis factor (Homo sapiens) (UniProt P01375)
Kind of experiment: BSK_LPS_TNFa: BioMAP Diversity Plus: LPS Assay for Tumour Necrosis Factor alpha (TNFa) Biomarker Activity (AID 2283085).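 For AC50: TNFa protein level quantified by ELISA in the co-culture.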 The conditions noted are these: primary human HUVEC with PBMC; actives raise or lower the signal. In outline: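 Human umbilical vein endothelial cells co-cultured with PBMC were exposed to test chemical and TNFa measured by ELISA 24 h after dosing. Bidirectional curve fitting was done relative to DMSO as negative control and baseline.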

Read-out in experiment [17]: Vascular cell adhesion molecule 1 (VCAM1), VCAM1 (gene 7412)
Kind of experiment: BSK_LPS_VCAM1: BioMAP Diversity Plus: LPS Assay for Vascular cell adhesion molecule 1 (VCAM1) Biomarker Activity (AID 2283086). The conditions noted are these: primary human HUVEC with PBMC; actives raise or lower the signal. In outline:
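Human umbilical vein endothelial cells co-cultured with peripheral blood mononuclear cells under LPS stimulation were exposed to test chemical for 24 h. VCAM-1 levels were then measured by ELISA, with bidirectional curve fitting relative to DMSO as negative control and baseline.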

Read-out in another experiment: CD38, CD38 (gene 952)
Kind of experiment: BSK_SAg_CD38: BioMAP Diversity Plus: SAg Assay for CD38 Biomarker Activity (AID 2283087). Conditions: primary human HUVEC with PBMC; actives raise or lower the signal. In outline:
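Fluorescence ELISA of cell-surface CD38 served as the read-out, with either increase or decrease fitted against DMSO controls. Cells were a human umbilical vein endothelium plus PBMC co-culture under SEB/TSST-1 stimulation, measured 24 h after dosing.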

Read-out in experiment [18]: CD40, CD40 (gene 958)
Kind of experiment: BSK_SAg_CD40: BioMAP Diversity Plus: SAg Assay for CD40 Biomarker Activity (AID 2283088). Conditions: primary human HUVEC with PBMC; actives raise or lower the signal. In outline:
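HUVEC/PBMC co-culture, 24 h post-dose; CD40 by ELISA, fluorescence intensity; bidirectional fit vs DMSO negative control.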

Read-out in another experiment: CD69, CD69 (gene 969)
Kind of experiment: BSK_SAg_CD69: BioMAP Diversity Plus: SAg Assay for CD69 Biomarker Activity (AID 2283089). Conditions: primary human HUVEC with PBMC; actives raise or lower the signal. In short, it runs like this:
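ELISA, fluorescence read-out: CD69 on human umbilical vein endothelial cell + PBMC co-culture, 24 h post-dosing. Gain or loss of signal fitted bidirectionally against DMSO baseline.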

“And” between values parts separate entries of the source, which are not always exact repeats. Equal entries are not always repeated. A structure can be active in one record and inactive in another. The source made the active and inactive calls. Rule for the calls: active = hit-call score of the fitted dose curve at least 0.9, where 1 is the maximum; inactive = score below 0.9.

Tumor necrosis factor (Homo sapiens), sequence (P01375 whole entry, looked up): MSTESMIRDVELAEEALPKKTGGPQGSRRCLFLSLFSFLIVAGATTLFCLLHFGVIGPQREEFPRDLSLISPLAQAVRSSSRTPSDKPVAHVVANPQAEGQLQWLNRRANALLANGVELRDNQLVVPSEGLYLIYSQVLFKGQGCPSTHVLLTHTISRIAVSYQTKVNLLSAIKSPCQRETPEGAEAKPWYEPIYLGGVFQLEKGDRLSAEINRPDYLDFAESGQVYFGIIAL
E-selectin (Homo sapiens), sequence (P16581 whole entry, looked up): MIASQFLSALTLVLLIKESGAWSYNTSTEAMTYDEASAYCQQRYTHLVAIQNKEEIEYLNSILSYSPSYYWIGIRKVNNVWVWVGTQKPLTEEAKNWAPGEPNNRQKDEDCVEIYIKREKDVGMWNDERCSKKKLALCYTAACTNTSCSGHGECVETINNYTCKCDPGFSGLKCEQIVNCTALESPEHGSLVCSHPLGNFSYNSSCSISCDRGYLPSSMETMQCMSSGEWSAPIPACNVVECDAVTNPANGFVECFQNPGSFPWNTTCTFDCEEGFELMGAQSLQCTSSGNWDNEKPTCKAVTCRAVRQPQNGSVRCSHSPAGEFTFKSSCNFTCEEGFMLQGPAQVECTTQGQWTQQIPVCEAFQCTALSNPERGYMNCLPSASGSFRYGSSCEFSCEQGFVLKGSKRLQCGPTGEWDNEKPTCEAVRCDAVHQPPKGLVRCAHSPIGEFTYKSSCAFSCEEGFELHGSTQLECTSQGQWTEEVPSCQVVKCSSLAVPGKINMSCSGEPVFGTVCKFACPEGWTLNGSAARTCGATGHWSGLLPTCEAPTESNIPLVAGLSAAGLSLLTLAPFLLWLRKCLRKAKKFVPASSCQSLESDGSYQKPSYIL

In the case of `COC(=O)c1ccccc1C(=O)OC`, the result in experiment [1], in experiment [2], in experiment [3], in experiment [4], in experiment [5] and in experiment [6] was inactive. Also, the outcome with CD40, CD40 (gene 958) [7] is “inactive”; in experiment [8] it was “inactive”; in experiment [9] it was “inactive”; in experiment [10], “inactive”; in [11], “inactive”; in [12] it was “inactive”. Besides, the outcome was “inactive” in [13]; “inactive” in experiment [14]; “inactive” in [15]; “inactive” in experiment [16]; “inactive” in experiment [17]; “inactive” with CD38, CD38 (gene 952). The outcome with CD40, CD40 (gene 958) [18] was “inactive”; in the experiment with CD69, CD69 (gene 969), “inactive”.

Turning to `CCNc1nc(Cl)nc(NC(C)C)n1`, the result in experiment [1], in experiment [2], in experiment [3], in experiment [4], in experiment [5] and in experiment [6] was inactive. The outcome with CD40, CD40 (gene 958) [7] is “inactive”; in [8] it was “inactive”; in experiment [9] it was “inactive”; in [10], “inactive”; in [11], “inactive”; in [12], “inactive”. For the same compound, the outcome in experiment [13] was “inactive”; in [14] it was “inactive”; in experiment [15], “inactive”; in experiment [17], “inactive”; with CD38, CD38 (gene 952), “inactive”; in the experiment with CD40, CD40 (gene 958) [18] it was “inactive”. The outcome in the experiment with CD69, CD69 (gene 969) was inactive. In addition, the AC50 in [16] is 6.09 µM (active).

On to `COC(=O)C(C)Oc1ccc(Oc2ccc(Cl)cc2Cl)cc1` (configuration not stated), for which the half-maximal activity concentration (AC50) in experiment [1] was 5.15 µM (active); in [5], 20 µM (active); in [6], 21.1 µM (active) and 31.6 µM (active); with CD40, CD40 (gene 958) [7] it was 29.2 µM (active) and 34.7 µM (active); in experiment [12] it was 28.9 µM (active); in experiment [13] it was 11.4 µM (active) and 12 µM (active) and 23.5 µM (active). In addition, the AC50 was 10.9 µM (active) with CD38, CD38 (gene 952) and 13.6 µM (active) in the experiment with CD40, CD40 (gene 958) [18]. In addition, the outcome in experiment [1], in experiment [2], in experiment [3], in [4], in [5] and in experiment [6] was inactive. The outcome is “inactive” with CD40, CD40 (gene 958) [7]; “inactive” in experiment [8]; “inactive” in experiment [9]; “inactive” in experiment [10]; “inactive” in [11]; “inactive” in experiment [12]. For the same compound, the outcome is “inactive” in [14]; “inactive” in experiment [15]; “inactive” in experiment [16]; “inactive” in [17]; “inactive” with CD38, CD38 (gene 952); “inactive” with CD40, CD40 (gene 958) [18]. Also, the result in the experiment with CD69, CD69 (gene 969) was inactive.

(Values after PubChem BioAssay (EPA / NIEHS).)
